In PubChem BioAssay AID1224921 (Broad Institute, 2016) one finds max activity data, which are given here for 57 compounds.

Each structure is given as a SMILES string. Screen size: about 1,400 compounds; about 350 (25%) were called active. Not shown: some 2% with an inconclusive outcome. The rule behind the calls is not given here. Only a sample is shown. Measured potencies and affinities stand elsewhere.

This assay in a line: inhibitors of Clostridioides difficile proliferation – 4-point retest, confirmation (AID 1224921).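 Note: plate controls were DMSO wells for no effect and levofloxacin 16 µg/mL wells for full effect.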 As to conditions: Clostridioides difficile clinical isolate growth, OD600, 24 h, hits give low values; at 30 µM unless noted.
On to `CC(C)CC#Cc1ccc2c(c1)O[C@@H](CN(C)Cc1ccncc1)[C@@H](C)CN([C@H](C)CO)S2(=O)=O`, for which the max activity was 7.2% [at 0.5 µM] (inactive). The figure for `O=C(C[C@@H]1CC[C@@H](NC(=O)CCN2CCCCC2)[C@@H](CO)O1)Nc1nccs1` is -8.84% [at 1.95 µM] (inactive). Regarding `CCS(=O)(=O)Nc1ccc2c(c1)C(=O)N(C)C[C@H](OC)[C@@H](C)CN(C(C)=O)[C@H](C)CO2`, the max activity was 8.06% (inactive). In the case of `CO[C@@H]1CN(C)C(=O)c2cc(NC(=O)c3ccc(-c4ccccc4)cc3)ccc2OC[C@H](C)NC[C@H]1C`, the max activity is 10.1% [at 1.95 µM] (inactive). Regarding `CCc1cnc(N2[C@H](CO)[C@@H](c3ccc(C4=CCCCC4)cc3)[C@@H]2C#N)s1`, the max activity is 36.5% [at 0.5 µM] (inactive). As for `C[C@H]1CN([C@@H](C)CO)S(=O)(=O)c2ccc(/C=C/c3ccccc3)cc2O[C@H]1CN(C)C(=O)NC1CCCCC1`, the max activity is 52.4% (inactive).

`COCC(=O)Nc1ccc2c(c1)OC[C@@H](C)N(Cc1ccccc1OC)C[C@@H](C)[C@H](OC)CN(C)C2=O`: the max activity is -8.61% [at 7.5 µM] (inactive). Take `CC(C)COC(=O)N(C)C[C@@H]1OCc2ccccc2-c2c(n(C)c3ccccc23)C(=O)N([C@@H](C)CO)C[C@@H]1C`: the max activity was -18.1% [at 8 µM] (inactive). In the case of `CCC(=O)Nc1ccc2c(c1)C(=O)N(C)C[C@@H](OC)[C@@H](C)CN(Cc1cncnc1)[C@@H](C)CO2`, the max activity is -7.99% [at 0.5 µM] (inactive). In the case of `C[C@@H]1CN([C@@H](C)CO)C(=O)Cc2cc(NS(C)(=O)=O)ccc2O[C@@H]1CN(C)Cc1ccc(Oc2ccccc2)cc1`, the max activity was 36.1% [at 35 µM] (inactive). As for `C[C@H](CO)N1C[C@H](C)[C@@H](CN(C)Cc2ccncc2)Oc2cc(-c3ccccc3)ccc2S1(=O)=O`, the figure is 23.5% (inactive); as for `C[C@@H]1CCCCO[C@H](CN(C)CC2CCCCC2)[C@H](C)CN([C@@H](C)CO)C(=O)c2cc(NC(=O)Nc3ccccc3)ccc2O1`, 9.95% (inactive).

Take `C[C@@H]1CCCCO[C@H](CN(C)CC2CCCCC2)[C@H](C)CN([C@@H](C)CO)C(=O)c2cc(NC(=O)Nc3ccc(F)cc3)ccc2O1`: the max activity is 11.6% (inactive). The figure for `CO[C@H]1O[C@H](CO)[C@@H](OC(=O)Nc2ccccc2)[C@H](OC(=O)Nc2ccc3c(c2)OCO3)[C@H]1OC(=O)Nc1ccc2c(c1)OCO2` is -7.27% [at 1.95 µM] (inactive). As for `Cc1ccccc1S(=O)(=O)NCC[C@H]1CC[C@H](NC(=O)Nc2cccc(Cl)c2)[C@@H](CO)O1`, the figure is 13.2% (inactive).

`CO[C@@H]1CN(C)C(=O)c2cc(NC(C)=O)ccc2OC[C@H](C)N(Cc2nccs2)C[C@@H]1C`: the max activity was 24.6% (inactive). For the compound `N#C[C@H]1[C@@H](c2ccc(-c3ccc(F)cc3)cc2)[C@H](CO)N1C(=O)Cc1ccccc1`, the max activity was 29.3% [at 8 µM] (inactive). `CC(C)C#Cc1ccc([C@@H]2[C@@H](CO)N(C(=O)c3cccc(F)c3)[C@H]2C#N)cc1`: the max activity is 15.2% (inactive). Take `CC(C)NC(=O)N1[C@H](C#N)[C@@H](c2ccc(-c3ccc(F)cc3)cc2)[C@@H]1CO`: the max activity is 21.4% [at 8 µM] (inactive). Turning to `N#C[C@@H]1[C@@H](c2ccc(C#Cc3ccc(F)cc3)cc2)[C@H](CO)N1C(=O)C1CCC1`, the max activity is 35.7% (inactive). Turning to `CO[C@H]1O[C@H](CO)[C@@H](OC(=O)c2ccc(Br)cc2)[C@H](OC(=O)c2cc3ccccc3[nH]2)[C@H]1OC(=O)c1cc2ccccc2[nH]1`, the max activity is 39.8% (inactive). Turning to `CC(C)CC#Cc1ccc2c(c1)O[C@H](CN(C)Cc1ccncc1)[C@H](C)CN([C@@H](C)CO)S2(=O)=O`, the max activity is 25.7% (inactive). As to `C[C@@H]1CN([C@@H](C)CO)S(=O)(=O)c2ccc(C#CC3(O)CCCC3)cc2O[C@@H]1CN(C)C(=O)Nc1cccc(F)c1`, the max activity was 40.2% (inactive). As for `CO[C@H]1CN(C)C(=O)c2cc(NS(=O)(=O)c3cn(C)cn3)ccc2OC[C@H](C)N(C)C[C@@H]1C`, the figure is -7.09% [at 0.5 µM] (inactive). Turning to `COc1cccc(NC(=O)N[C@@H]2C=C[C@H](CC(=O)NCc3ccncn3)O[C@H]2CO)c1`, the max activity was 11.5% (inactive).

Regarding `CC(C)NC(=O)N(C)C[C@H]1Oc2cc(C#Cc3cccc(F)c3)ccc2S(=O)(=O)N([C@H](C)CO)C[C@H]1C`, the max activity is 32.6% (inactive). As for `C[C@H](CO)N1C[C@H](C)[C@@H](CN(C)Cc2ccc(Cl)c(Cl)c2)Oc2ccc(NS(=O)(=O)c3cccs3)cc2CC1=O`, the figure is 37.8% [at 8 µM] (inactive); as for `CO[C@@H]1CN(C)C(=O)c2ccc(NC(=O)NC(C)C)cc2OC[C@@H](C)N(C(=O)NC(C)C)C[C@H]1C`, -11.6% [at 2.1 µM] (inactive); as for `CCCC(=O)Nc1ccc2c(c1)OC[C@H](C)N(CCc1ccccc1)C[C@@H](C)[C@H](OC)CN(C)C2=O`, 25.9% (inactive).

As to `O=C(Nc1ccc(Cl)cc1)N[C@@H]1CC[C@@H](CCn2cc(C3(O)CCCC3)nn2)O[C@@H]1CO`, the max activity is 29.6% (inactive). Regarding `C[C@@H]1CN([C@@H](C)CO)C(=O)c2ccccc2-c2ccccc2CO[C@H]1CN(C)CC1CC1`, the max activity is 9.59% (inactive). For the compound `CO[C@@H]1CN(C)C(=O)c2ccc(NC(=O)Nc3cccc(F)c3)cc2OC[C@@H](C)N(C(=O)C2CC2)C[C@H]1C`, the max activity is -12.2% [at 8 µM] (inactive). On to `C[C@@H]1CN([C@@H](C)CO)C(=O)c2cc(NC(=O)NC3CCCCC3)ccc2O[C@@H](C)CCCCO[C@@H]1CN(C)Cc1ccc(C(F)(F)F)cc1`, for which the max activity was 24.6% (inactive). As for `CC(C)CC#Cc1ccc2c(c1)O[C@H](CN(C)Cc1ccccn1)[C@@H](C)CN([C@@H](C)CO)S2(=O)=O`, the figure is 27.1% (inactive). Take `CC(C)C#Cc1ccc2c(c1)O[C@H](CN(C)Cc1cccnc1)[C@@H](C)CN([C@H](C)CO)S2(=O)=O`: the max activity was 44.6% (inactive). In the case of `CCCC(=O)Nc1ccc2c(c1)C(=O)N(C)C[C@@H](OC)[C@@H](C)CN(C)[C@@H](C)CO2`, the max activity was -13% [at 8 µM] (inactive). As to `C[C@@H]1CN([C@H](C)CO)C(=O)c2cccc(NC(=O)Nc3ccc(F)cc3)c2O[C@H]1CN(C)S(=O)(=O)c1ccc(F)cc1`, the max activity was -11.6% [at 7.5 µM] (inactive).

With `C[C@@H]1CN([C@@H](C)CO)C(=O)c2cccc(NC(=O)Nc3ccc(C(F)(F)F)cc3)c2O[C@H]1CN(C)Cc1ccc2c(c1)OCO2`, the max activity was 34.4% [at 8 µM] (inactive). Consider `C[C@H]1CN([C@@H](C)CO)C(=O)c2cccc(NC(=O)Nc3ccc(C(F)(F)F)cc3)c2O[C@@H]1CN(C)Cc1ccc2c(c1)OCO2`, for which the max activity was 42% (inactive). Regarding `Cc1ccc(S(=O)(=O)N(C)C[C@@H]2Oc3c(NC(=O)Nc4ccc(F)cc4)cccc3C(=O)N([C@H](C)CO)C[C@H]2C)cc1`, the max activity is -10.7% [at 1.95 µM] (inactive). Regarding `C[C@@H]1CN([C@@H](C)CO)C(=O)c2cc(Br)cnc2O[C@H]1CN(C)C(=O)c1ccccc1`, the max activity was 9.74% (inactive). The figure for `Cc1noc(C)c1NC(=O)N[C@H]1CC[C@@H](CC(=O)Nc2ccc(-c3ccccc3)cc2)O[C@H]1CO` is 12.6% (inactive); for `COc1ccc(NC(=O)Nc2ccc3c(c2)C(=O)N([C@@H](C)CO)C[C@@H](C)[C@H](CN(C)Cc2ccccc2)OCCCC[C@@H](C)O3)cc1` it is 30.9% (inactive); for `CCCC(=O)Nc1ccc2c(c1)C(=O)N(C)C[C@H](OC)[C@@H](C)CN(Cc1ccccc1)[C@H](C)CO2` it is 15.3% (inactive). In the case of `O=C(C[C@@H]1C=C[C@@H](NC(=O)CC2CC2)[C@H](CO)O1)NCc1ccc(-c2ccccc2)cc1`, the max activity is -9.84% [at 0.5 µM] (inactive).

Take `CO[C@H]1CN(C)C(=O)c2cc(NC(C)=O)ccc2OC[C@H](C)N(CCc2ccccc2)C[C@H]1C`: the max activity was 19.8% (inactive). Turning to `CCCN1C[C@H](C)[C@H](OC)CN(C)C(=O)c2cc(NC(=O)c3cccc(F)c3)ccc2OC[C@@H]1C`, the max activity was -11.7% [at 1.95 µM] (inactive). Regarding `C=CCOC(=O)[C@H]1[C@@H]2C(=O)O[C@@H](c3ccccc3)[C@@H](c3ccccc3)N2[C@@H](c2ccc(OCCOC(=O)[C@@H]3C[C@@H]4C(=O)N[C@@H](CC(C)C)C(=O)N4[C@@H]3c3cccc(OCCO)c3)cc2)[C@]12C(=O)Nc1ccccc12`, the max activity was 24.6% (inactive). `COc1ccc(-c2ccc([C@H]3[C@@H](C#N)N(C(=O)C4CC4)[C@H]3CO)cc2)cc1`: the max activity is 32.9% (inactive). As for `C[C@@H]1CN([C@H](C)CO)C(=O)Cc2cc(NC(=O)c3ccncc3)ccc2O[C@@H]1CN(C)Cc1ccc(-c2ccccc2)cc1`, the figure is 47.8% [at 35 µM] (inactive); as for `CO[C@H]1CN(C)C(=O)c2ccc(NS(C)(=O)=O)cc2OC[C@@H](C)N(Cc2ccccn2)C[C@H]1C`, -14.3% [at 8 µM] (inactive). For `COCC(=O)Nc1ccc2c(c1)OC[C@@H](C)N(C(=O)c1ccccc1F)C[C@H](C)[C@H](OC)CN(C)C2=O`, the max activity was 7.88% (inactive).

Regarding `C[C@@H]1CN([C@H](C)CO)S(=O)(=O)c2ccc(C#CCN(C)C)cc2O[C@H]1CN(C)C(=O)c1ccccc1F`, the max activity is 18% (inactive). As to `CCCN1C[C@@H](C)[C@@H](OC)CN(C)C(=O)c2cc(NC(=O)c3cccc(F)c3)ccc2OC[C@@H]1C`, the max activity was -11.8% (inactive). `CCCN1C[C@H](C)[C@@H](OC)CN(C)C(=O)c2ccc(NC(=O)CC)cc2OC[C@H]1C`: the max activity was 5.45% [at 1.95 µM] (inactive). Turning to `COCC(=O)N1C[C@H](C)[C@@H](OC)CN(C)C(=O)c2cc(NC(=O)NC(C)C)ccc2OC[C@@H]1C`, the max activity is 23.4% (inactive). Take `C[C@H](CO)N1C[C@H](C)[C@H](CN(C)S(=O)(=O)c2cccc(F)c2)Oc2ncc(C#CCN(C)C)cc2C1=O`: the max activity was 8.03% (inactive).
